# Results filed as inconclusive are left out. Where a call stands in place of a potency, no number is given. Activity calls are given as the source filed them. Unless noted, the call rests on the fitted dose curve; in most records, active means well fitted curve in the direction sought with a large enough effect in the repeat runs; inconclusive means weak or mixed curves; inactive means no such curve, though single readings can be large; an effect the other way counts as inactive or inconclusive.
# Key:
# [1] = molecular target: Retinoic acid receptor RXR-alpha (Homo sapiens) (UniProt P19793); experiment: qHTS assay to identify small molecule agonists of the RXR signaling pathway (AID 1159527; calls by dose curve; further: nearly all actives have a fitted effect of over 35% in size)
# Retinoic acid receptor RXR-alpha (Homo sapiens), sequence (P19793 whole entry, looked up): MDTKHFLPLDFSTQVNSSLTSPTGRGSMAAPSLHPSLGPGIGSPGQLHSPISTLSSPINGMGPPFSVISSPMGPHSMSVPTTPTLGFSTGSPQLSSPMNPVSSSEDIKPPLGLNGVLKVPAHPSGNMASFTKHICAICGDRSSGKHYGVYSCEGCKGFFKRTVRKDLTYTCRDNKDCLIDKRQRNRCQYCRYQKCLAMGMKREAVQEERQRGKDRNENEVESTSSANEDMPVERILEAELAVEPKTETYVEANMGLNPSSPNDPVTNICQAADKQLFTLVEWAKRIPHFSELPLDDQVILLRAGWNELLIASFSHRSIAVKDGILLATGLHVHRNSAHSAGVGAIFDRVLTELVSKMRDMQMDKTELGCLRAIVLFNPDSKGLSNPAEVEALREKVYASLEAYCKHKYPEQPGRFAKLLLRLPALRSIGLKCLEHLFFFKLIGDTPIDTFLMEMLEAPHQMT
# Procedure, shortened: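 qHTS of the Tox21 10K library in GeneBLAzer RXR-alpha HEK 293T cells carrying a beta-lactamase reporter […]; 16 hr treatment, 9-cis retinoic acid as agonist control, FRET read-out.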
# [2] = qHTS assay to identify small molecule antagonists of the retinoid acid receptor (RAR) signaling pathway - cell viability counter screen (AID 1159551); further: nearly all actives have a fitted effect of over 35% in size
# Procedure, shortened: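 Retinol-stimulated (1 uM final) C3RL4 cells, compound 6 h, 37 C; readout CellTiter-Glo luminescence (ATP) after 30 min RT incubation.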
# [3] = qHTS assay to identify small molecule antagonists of the retinoic acid receptor (RAR) signaling pathway (AID 1159552; further: nearly all actives have a fitted effect of over 50% in size)
# Procedure, shortened: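 Quantitative HTS in C3RL4 RARE-luciferase reporter cells. Compounds were added with 1 uM (final) retinol; luminescence was read after 6 hr.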
# [4] = qHTS assay to identify small molecule agonists of the retinoic acid receptor (RAR) signaling pathway (AID 1159553); conditions: C3RL4 RARE luciferase reporter, agonist, 6 h; activation: at 73.3 µM (top of the series) unless noted; further: potency means the concentration at half of the fitted maximal effect
# Procedure, shortened: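 Reporter readout comes from luciferase under RARE control in C3RL4 cells; compound exposure lasts 6 hr at 37 C in 5% CO2, and luminescence is recorded following a 30 min room-temperature incubation with reagent.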
# [5] = qHTS assay to identify small molecule agonists of the RXR signaling pathway - cell viability counter screen (AID 1159529); further: nearly all actives have a fitted effect of over 50% in size
# Procedure, shortened: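 Cell viability is measured by CellTiter-Glo luminescence, 30 min at room temperature, in wells already read for beta-lactamase. Engineered HEK 293T cells (RXR-alpha-UAS-bla) are dosed 16 hr at 37 C. Tetraoctyl ammonium bromide serves as positive control.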
Structure (SMILES),Potency [1],Potency [2],Potency [3],Potency [4],Potency [5]
CCCCNC(=O)n1c(NC(=O)OC)nc2ccccc21,inactive,inactive,inactive,13.6 µM (active),–
Cc1cc(Cl)ccc1OCCCC(=O)O,–,inactive,inactive,inactive,inactive
O=P(Oc1ccccc1)(Oc1ccccc1)Oc1ccccc1,–,inactive,–,–,–
